# Reference: ChEMBL document CHEMBL4513216, “Probing the Open Global Health Chemical Diversity Library for Multistage-Active Starting Points for Next-Generation Antimalarials” (ACS Infect Dis, 2020)
# Among all 68,000 compounds or so, about 2,700 (4%) showed an effect of 50% or more. For the sample, strong results were picked, then their nearest neighbours and some compounds at random.
# System: Plasmodium berghei
# Experiment: Screen against P. berghei liver stage (PbLuc), transformed with Luciferase, at 2uM
# Type: functional, HepG2
# Settings: tested at 2 uM
row,Structure (SMILES),INHIBITION
1,CNS(=O)(=O)c1cccc(CNC(=O)c2cnn(C)c2C)c1,-2.2%
2,COc1nc2ccn(CCc3scnc3C)c(=O)c2cc1C#N,0.31%
3,COCc1ccccc1NC(=O)c1ccoc1,-38.36%
4,Cc1ccc(S(=O)(=O)NC(=O)CCOCC(C)C)s1,-13.12%
5,Cc1c(NC(=O)c2cnc[nH]2)cccc1C(=O)NC(C)(C)C,5.41%
6,CSCC(=O)N1CCc2c(cnc(C)c2-c2noc(-c3cc[nH]n3)n2)C1,18.84%
7,CCO[C@@H]1CCN(C(=O)c2ccnnc2)[C@@H]1Cc1cnn(C)c1,18.15%
8,CCc1cc(CNC(=O)N2Cc3ccccc3N(C)CC2C)on1 (stereo unspecified),61.01%
9,N#Cc1c(F)cccc1Nc1cnn(CC(N)=O)c1,-58.5%
10,CC(C)NC(=O)N1CCC2(CC(=O)N(c3cccc(C#N)c3)C2)C1 (stereo unspecified),-8.23%
11,CC1CN(C(=O)c2cnn(-c3ccccn3)c2C(C)C)CC(C)(C)O1 (stereo unspecified),-4.15%
12,O=c1cccnn1CC1CN(Cc2ccsc2)Cc2nccn2C1 (stereo unspecified),-0.51%
13,COc1ccc(F)cc1CN1CCCC(c2cc(C(N)=O)[nH]n2)C1 (stereo unspecified),30.91%
14,CCn1c(C)nnc1CN(C)C1CCN(Cc2sc(C)nc2C)C1 (stereo unspecified),65.3%
15,O=C(NCCc1cccs1)[C@]12COC[C@H]1CN(c1ncccn1)C2,44%
16,Cc1cccc2c1OCCCC2NCc1nccn1Cc1ccccc1 (stereo unspecified),21.72%
17,CCc1n[nH]c(C(=O)NCCn2ccnc2C)c1C,57.34%
18,c1cnc(-c2cnc(N3CCSCC3)nc2C2CC2)cn1,-109.23%
19,COc1cccc(CNC(=O)CN2CCCC(Cn3cncn3)C2)c1 (stereo unspecified),-0.76%
20,O=C(C1CC(=O)N(c2ccccc2Br)C1)N1CCCCCC1 (stereo unspecified),57.51%
21,CC(C)n1cnc(C2CN(C)c3ccc(C(=O)NC4CCCC4)cc32)n1 (stereo unspecified),9.36%
22,CNC(=O)C1(c2cnccn2)CCCN1C(=O)Cc1ccsc1 (stereo unspecified),36.82%
23,Cc1ccsc1C(O)CNS(=O)(=O)Cc1ccc(F)cc1 (stereo unspecified),-10.98%
24,CCNC(=O)CN1CCc2c(Br)ccc(F)c2C1,-25.78%
25,COCCN1C[C@@H]2CC[C@H]1CN(C(=O)CCc1c(C)nn(C)c1C)C2,-23.17%
26,Cc1noc(C(C)N2CCN(CCOCC(F)(F)F)CC2)n1 (stereo unspecified),36.95%

row,Structure (SMILES),INHIBITION
1,Cc1nnsc1CN(C)C(=O)CCn1cnc2ccccc21,-40.44%
2,COc1cccc(N2CCN(CC[C@H](O)c3ccccc3)CC2=O)c1,61.75%
3,O=C(c1cscn1)N1CCC2(CN(Cc3ccncc3)C2)C1,55.66%
4,Cc1noc(CCNS(=O)(=O)N2CCCC2c2ccc(C)o2)n1 (stereo unspecified),20.34%
5,O=C(COc1coc(CN2CCCCC2)cc1=O)Nc1cccc(Cl)c1,-13.13%
6,COc1ccc(F)cc1C(=O)C1CCCN(Cc2ccc(C)s2)C1 (stereo unspecified),49.02%
7,Cc1cnn(CC2CCCN2c2ncnc3ccsc23)c1 (stereo unspecified),53.33%
8,CCC(C)NC(=O)Nc1ccc(CN2CCOC2=O)cc1 (stereo unspecified),-5.28%
9,Cc1nn(C)cc1S(=O)(=O)N[C@@H]1CCC[C@@H](n2ccnc2)[C@@H]1O,45.48%
10,CNC(=O)Cc1ccc(NC(=O)NCC(C)c2ncc(C)s2)cc1 (stereo unspecified),50.59%
11,Cc1nc(CNCC2CN(C)CCO2)cs1 (stereo unspecified),-50.23%
12,Cc1nc(NCC23CCCN2CCC3)cc(C2CCCNC2)n1 (stereo unspecified),35.46%
13,COc1c(CNC2CCc3ccccc32)c(C(C)C)nn1C (stereo unspecified),24.65%
14,O=C(c1ccc(O)nc1)N1CCN(C(=O)c2ccc(F)cc2F)CC1,19.06%
15,c1ccc(-c2nc(CNC3CCc4ncnn4C3)cs2)cc1 (stereo unspecified),-7.88%
16,Cc1ccc(NC(=O)Nc2c(O)c3ccccc3oc2=O)cc1C,8.92%
17,CS(=O)(=O)CCCNC1(c2cccc(Cl)c2)CCCC1,17.2%
18,N[C@H]1CN(C(=O)Cc2ccc(CO)cc2)C[C@@H]1C1CC1,39.97%
19,CC(C)C(=O)NCc1cc(Br)ccc1F,-64.91%
20,CCc1nc(-c2noc3ccc(C(=O)N(C)CCOC)cc23)co1,63.23%
21,Cc1ccc(CNC(C)c2ccc(N3CCN(C)CC3)c(F)c2)o1 (stereo unspecified),14.89%
22,CCc1n[nH]c(C(=O)NCCn2nccc2C)c1C,20.71%
23,COc1ccc2c(OCC(=O)NCC(F)(F)F)ccnc2c1,-26.08%
24,CNC(=O)CN1CC[C@H]2CN(C(=O)c3cccc(C)c3)C[C@H]2C1,30.63%
25,Cc1cc(NC(=O)c2ccc(CN3CC[C@H](O)C3)cc2)ccc1F,82.91%
